The results in this text go back to PubChem BioAssay (NCATS).

Test [1] is described as follows: qHTS drug screen for cell cycle checkpoint inhibitors in PARPi-resistant BRCA-mutant ovarian cancer cell lines. (AID 1963452; calls by dose curve). Conditions: PEO1/OlaR viability, CellTiter-Glo luminescence, 96 h; for Z-AUC: stronger effect = lower value. The gist of the method:
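PEO1, PEO4 and PEO1/OlaR ovarian cancer cells, 600 per well, exposed 96 h at 37C to a dilution series. Viability read by CellTiter-Glo luminescence, normalized to DMSO and empty wells; activity summarized as Z-AUC.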
A general note: qHTS replaces the single test concentration by a dilution series.

The nature of test [2]: qHTS for identification of novel therapeutic agents for treatment of microphthalmiaassociated transcription factor (MiT) renal cell carcinoma (RCC) (AID 1963991; calls by dose curve). Conditions: CellTiter-Glo, 48 h; for z-score: stronger effect = lower value; for Potency: active = Z-AUC below -0.8 in all three lines. The gist of the method: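 Three TFE3-fusion RCC lines (UOK109, UOK124, UOK145), 500 cells/well in complete medium, were treated with MIPE 4.0 compounds for 48 hours at 37 C. Viability was by CellTiter-Glo luminescence, normalized to DMSO (100%) and empty wells (0%); curves fitted over 11 concentrations.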

Test [3] can be described thus: qHTS profiling for inhibitors of Plasmodium falciparum proliferation (AID 504749).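 As to activity, negative = inhibition: 0% = DMSO vehicle and full inhibition = artemisinin control.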 As to all read-outs here: nearly all actives have a fitted effect of over 60% in size. Conditions: P. falciparum in erythrocytes, SYBR Green DNA, 72 h; for activity, negative = inhibition: at 28.7 µM (top of the series). The gist of the method: (§1)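 SYBR Green fluorescence (ex 485 nm, em 535 nm) reports parasite DNA after 72 h compound exposure of infected red cells at 0.3% parasitemia, 2.5% hematocrit; signal normalized to 0.29 uM artemisinin and vehicle wells.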

The next test deals with 3D7. The description is as above. Conditions: P. falciparum in erythrocytes, SYBR Green DNA, 72 h; series mostly up to 28.7 µM. The gist of the method: as §1
For a further test, the system named is 7G8. The description is as above. Conditions: P. falciparum in erythrocytes, SYBR Green DNA, 72 h; series mostly up to 28.7 µM. The gist of the method: as §1
In a further test the test system is AA1029. Described as above. Conditions: P. falciparum in erythrocytes, SYBR Green DNA, 72 h; series mostly up to 28.7 µM. The essentials: as §1
The next test relates to AS120. The test is described as above. Conditions: P. falciparum in erythrocytes, SYBR Green DNA, 72 h; series mostly up to 28.7 µM. The essentials:
as §1

The test system of another test is ATS189. The test is described as above. Conditions: P. falciparum in erythrocytes, SYBR Green DNA, 72 h; series mostly up to 28.7 µM. The essentials: as §1
For a further test, the system named is ATS95. The description is as above. Conditions: P. falciparum in erythrocytes, SYBR Green DNA, 72 h; series mostly up to 28.7 µM. The gist of the method: as §1
For the next test, the system named is C2A. The description is as above. Conditions: P. falciparum in erythrocytes, SYBR Green DNA, 72 h; series mostly up to 28.7 µM. The essentials:
as §1

Another test concerns CP185. Described as above. Conditions: P. falciparum in erythrocytes, SYBR Green DNA, 72 h; series mostly up to 28.7 µM. The gist of the method:
as §1

A further test deals with CP191. Described as above. Conditions: P. falciparum in erythrocytes, SYBR Green DNA, 72 h; series mostly up to 28.7 µM. The essentials:
as §1

Another test relates to CP192. The test is described as above. Conditions: P. falciparum in erythrocytes, SYBR Green DNA, 72 h; series mostly up to 28.7 µM. The essentials: as §1
The subject of another test is CP194. Described as above. Conditions: P. falciparum in erythrocytes, SYBR Green DNA, 72 h; series mostly up to 28.7 µM. The essentials:
as §1

A further test concerns CP201. The test is described as above. Conditions: P. falciparum in erythrocytes, SYBR Green DNA, 72 h; series mostly up to 28.7 µM. The essentials: as §1
Where [4] appears, read: measured here: PEO1 parental Z-AUC.
[5] abbreviates: TFE3-RCC UOK109 viability, measured here: UOK109 Z-AUC.
The mark [6] stands for this setting: TFE3-RCC viability, measured here: UOK124 Z-AUC.
[7] abbreviates: TFE3-RCC viability, measured here: UOK145 Z-AUC.

Results filed as inconclusive are left out. The source made the active and inactive calls. Unless noted, calls follow the shape of the dose curve; as a rule, active = well fitted inhibition curve with a large enough effect; inconclusive = small, poorly fitted or top-dose-only effect; inactive = flat fitted curve, though single readings scatter.
Potency is read from the fitted curve at half-maximal effect.

`O=C1c2c(O)cc(O)cc2OC(c2ccc(O)c(O)c2)C1O` (stereo not given): the Z-AUC is -0.835 (inactive) in test [1], -0.249 in test [1] (setting [4]) and -0.326 in test [1] (measured here: PEO4 Z-AUC). The values for the z-score in [2] (setting [5]), in test [2] (setting [6]) and in test [2] (setting [7]) were -0.477, 0.528 and 0.535, respectively.
Regarding `Nc1ccc(S(N)(=O)=O)cc1`, the Z-AUC is 0.067 (inactive) in test [1], 0.495 in [1] (setting [4]) and 0.56 in [1] (measured here: PEO4 Z-AUC). In addition, the figures for the z-score in test [2] (setting [5]), in test [2] (setting [6]) and in [2] (setting [7]) were 1.06, 0.709 and 1.29, respectively. In addition, the values for the activity, negative = inhibition in [3] (parasite line A) and in test [3] (parasite line B) were 13.4% (inactive) and 14.6% (inactive), respectively. Also, the Potency result in the test on 3D7, in the test on 7G8, in the test with AA1029, in the test with AS120, with ATS189 and in the test on ATS95 was “inactive” throughout. The Potency entry in the test on C2A, in the test with CP185, in the test with CP191, with CP192, in the test with CP194 and in the test with CP201 was “inactive” each time.
On to `O=C(O)CCNC(=O)c1ccc(N=Nc2ccc(O)c(C(=O)O)c2)cc1`, for which the Z-AUC in test [1] was -0.101 (inactive); in [1] (setting [4]), 0.264; in test [1] (measured here: PEO4 Z-AUC) it was 0.361. For the same compound, the z-score in [2] (setting [5]) is 1.03; in test [2] (setting [6]), 0.51; in [2] (setting [7]), 0.488. In addition, the activity, negative = inhibition was 4.07% (inactive) in [3] (parasite line A) and 9.54% (inactive) in [3] (parasite line B). Further, the Potency entry in the test with 3D7, in the test with 7G8, in the test with AA1029, in the test on AS120, in the test with ATS189 and in the test on ATS95 was “inactive” each time. In addition, the Potency result in the test on C2A, in the test on CP185, with CP191, in the test with CP192, in the test with CP194 and in the test on CP201 was “inactive” throughout.
In the case of `CC(=O)O[C@H]1C(=O)[C@@]2(C)C([C@H](OC(=O)c3ccccc3)[C@]3(O)C[C@H](OC(=O)[C@H](O)[C@@H](NC(=O)c4ccccc4)c4ccccc4)C(C)=C1C3(C)C)[C@]1(OC(C)=O)CO[C@@H]1C[C@@H]2O` (stereo not given in full), the figures for the Potency in test [1] and in test [2] (TFE3-RCC UOK109 viability) were 7.8 nM (active) and 41.8 nM (active), respectively. In addition, the figures for the Z-AUC in [1] (setting [4]) and in [1] (measured here: PEO4 Z-AUC) were -2.74 and -3.15, respectively. Also, the z-score in test [2] (setting [5]) was -1.4; in test [2] (setting [6]) it was -1.86; in test [2] (setting [7]), -1.46.
Consider `CC(=O)NC[C@H]1CN(c2ccc(N3CCOCC3)c(F)c2)C(=O)O1`, for which the Z-AUC in test [1] is -0.303 (inactive); in [1] (setting [4]) it was -0.362; in [1] (measured here: PEO4 Z-AUC), -0.619. Moreover, the z-score in test [2] (setting [5]) is -0.988; in test [2] (setting [6]) it was 0.658; in test [2] (setting [7]), 1.47.
Regarding `CC[C@]1(O)C[C@H]2CN(CCc3c([nH]c4ccccc34)[C@@](C(=O)OC)(c3cc4c(cc3OC)N(C=O)[C@H]3[C@@](O)(C(=O)OC)[C@H](OC(C)=O)[C@]5(CC)C=CCN6CC[C@]43[C@@H]65)C2)C1`, the Z-AUC in test [1] is -0.637 (inactive); in test [1] (setting [4]), -1.14; in [1] (measured here: PEO4 Z-AUC) it was -1.16. The Potency is 66.2 nM (active) in [2] (TFE3-RCC UOK109 viability); 2240 nM (active) in test [3] (parasite line A); 141 nM (active) in the test with 7G8; 2510 nM (active) with AA1029; 3550 nM (active) in the test with AS120; 2510 nM (active) with ATS95. Moreover, the Potency in the test on C2A is 2000 nM (active); in the test on CP185 it was 1580 nM (active); in the test on CP191, 2240 nM (active); in the test on CP194, 1690 nM (active). Further, the z-score in [2] (setting [5]) is -0.827; in test [2] (setting [6]) it was -2.28; in test [2] (setting [7]), -0.98.
For `O=C(NCCO[N+](=O)[O-])c1cccnc1`, the values for the Z-AUC in [1], in test [1] (setting [4]) and in test [1] (measured here: PEO4 Z-AUC) were -0.64 (inactive), -0.487 and -0.272, respectively. Also, the z-score in [2] (setting [5]) was determined as 1.2; in [2] (setting [6]) it was 0.824; in test [2] (setting [7]) it was 0.646. Moreover, the results for the activity, negative = inhibition in test [3] (parasite line A) and in [3] (parasite line B) were 22.6% (inactive) and 3.27% (inactive), respectively. In addition, the Potency entry in the test on 3D7, in the test with 7G8, with AA1029, in the test on AS120, in the test with ATS189 and with ATS95 was “inactive” each time. The Potency entry in the test on C2A, in the test on CP185, with CP191, in the test with CP192, in the test on CP194 and in the test with CP201 was “inactive” each time.
